# Most compounds without a hit are left out; they make up all but 0.45% or so of the library.
# BCR signal inh – inhibitors of chronic active B-cell receptor signaling; Potency, µM (series often up to 46.1 µM), without a hit: at the top dose activity change, negative = inhibition, hits mostly inhibitors; actives 0.05% (n = 340,000); ABC-DLBCL IkBa-CBG/CBR reporter, luminescence ratio, 4 h; active = well fitted inhibition curve with a large enough effect in the signal ratio, with a control signal flat, not every such curve was filed as active; inconclusive = small, poorly fitted or top-dose-only effect, or effect the other way, or a change in a side signal; the % refers to the signal ratio;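 note: plate controls were basal doxycycline-induced cells for no effect and cells given 10 µM MG132 for full effect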
#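 Cell line TMD8 (human ABC DLBCL), stably expressing tet-inducible CBG68-IkBa fusion and CBR; IMDM/0.5% FBS; cpd up to 46 uM; dox induction, 4 h, 37C/5% CO2; dual luminescence; green/red ratio; MG132 control.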
# Apoferritin bind – binds horse apoferritin like a general anesthetic | apoferritin/1-aminoanthracene competitive binding, fluorescence | Potency, µM (doses to about 77.5 µM), for the others: at the highest dose activity change, negative = displacement, actives largely listed as inhibitors | actives 0.074% (n = 350,000); note: nearly all actives have a fitted effect of over 20% in size
#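 Probe: 1-aminoanthracene (50% saturated, PBS). Protein: horse-spleen apoferritin, 10 uM. Incubation: 10 min, room temperature. Detection: 380 nm excitation, 535 nm emission. Analysis: normalized response, four-parameter Hill.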
# FEN1 inh – blocks human flap endonuclease 1. AID 588795. actives 0.35% (n = 390,000). Potency, µM (titrated, usually from 114 µM), without a hit: at the top dose activity change, negative = inhibition, hits mostly inhibitors. Recombinant FEN1 flap cleavage, fluorescence, 15 min. P39748; note: nearly all actives have a fitted effect of over 65% in size
#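 In this screen, 50 nM flap DNA substrate was added to 10 nM FEN1 pretreated with compound for 15 min at room temperature; cleavage was followed with reads at 0 and 15 min, and Hill fitting gave concentration–response parameters.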
# B2AR arrestin – recruits beta-arrestin to the human beta2-adrenergic receptor; beta-arrestin recruitment to beta2AR, cell-based reporter; Potency, µM (titrated, usually from 46.1 µM), inactives show top-dose activation, hits mostly activators; actives 0.02% (n = 330,000); AID 492947;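 note: 0% = DMSO controls and full agonism = EC100 isoproterenol or metaproterenol; nearly all actives have a fitted effect of over 65% in size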
# Target sequence (P07550 whole entry, looked up): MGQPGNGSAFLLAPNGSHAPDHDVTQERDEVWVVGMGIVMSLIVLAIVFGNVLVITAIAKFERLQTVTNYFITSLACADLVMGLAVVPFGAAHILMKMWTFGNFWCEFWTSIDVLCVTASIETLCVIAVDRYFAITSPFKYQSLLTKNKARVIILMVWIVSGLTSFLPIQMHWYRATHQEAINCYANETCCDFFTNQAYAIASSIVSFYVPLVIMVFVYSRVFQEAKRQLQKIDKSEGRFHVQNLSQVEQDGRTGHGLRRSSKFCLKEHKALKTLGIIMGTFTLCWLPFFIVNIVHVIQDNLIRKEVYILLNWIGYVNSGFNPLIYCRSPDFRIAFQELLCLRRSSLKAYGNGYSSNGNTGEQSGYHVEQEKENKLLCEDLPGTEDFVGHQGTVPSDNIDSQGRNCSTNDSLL
# Pin1 inh – human Pin1 inhibition | Q13526 | Potency, µM (highest dose often 115 µM), without a hit: at the top dose activity, negative = inhibition, usual class: inhibitors | Pin1 FP peptide displacement, HiFluor488, 10 min | actives 0.009% (n = 390,000); active = well fitted inhibition curve with a large enough effect in the polarisation, with a control signal flat, not every such curve was filed as active; inconclusive = small, poorly fitted or top-dose-only effect, or effect the other way, or a change in a side signal; inactive = no such curve, though single readings can be large or run the other way; the % refers to the polarisation
# PGK inhibitor – T. brucei PGK inhibition | P07378 | PGK/GAPDH coupled, Kinase-Glo luminescence, 60 min | Potency, µM (highest dose often 57.5 µM), for inactives: at the top dose activity change, negative = inhibition, most hits filed as inhibitors | actives 0.043% (n = 380,000); note: nearly all actives have a fitted effect of over 60% in size
#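 Recombinant glycosomal PGK reaction used 1,3-bisphosphoglycerate generated in-well by GAPDH (100nM final) in 100mM TEA pH 7.6, 5mM MgCl2, 0.01% Tween-20. After 60 minutes at room temperature, ATP was read by Kinase-Glo Plus luminescence end-point.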
# The depositor's hits bear a star; i = inactive; ? = inconclusive; . = no result given; [ ] = dose if it differs, or a comment. Unless noted, calls come from the whole dose curve; as a rule, active = well fitted curve in the direction sought with a large enough effect; inconclusive = small, poorly fitted or top-dose-only effect, or another doubt; inactive = no such curve, though single readings can be large; an effect the other way counts as inactive or inconclusive. Unless noted, % is set by controls: 0 for no effect and ±100 for the full control effect; potency is the fitted concentration of half-maximal effect.
SMILES,BCR signal inh,Apoferritin bind,FEN1 inh,B2AR arrestin,Pin1 inh,PGK inhibitor
COC(=O)CN1C(=O)S/C(=C/c2ccc(N3CCCCC3)o2)C1=O,3%,?,-11%,-1%,?,-4%
COc1cc(/C=N/NC(=O)NC2CCCCC2)ccc1O,13µM*,-11%,-3%,0%,1%,0%
Cc1c(Cl)cccc1NC(=S)N=Nc1c(O)n(CN2CCOCC2)c2ccccc12,7.3µM*,-22%,-10%,0%,3%,-6%
COc1ccccc1C1SCCN1S(C)(=O)=O (stereo not given),-7%,11µM*,-14%,1%,0%,-1%
O=C(c1ccccc1O)N(Cc1ccccc1)Cc1cccs1,.,.,.,.,-6%,.
CCCC/C(O)=C/c1nc2ccccc2[nH]c1=O,15µM*,-1%,-1%,0%,?,i
COc1cc2nc(N3CCCN(C)CC3)nc(NC3CCOCC3)c2cc1OC,.,.,-18%,.,.,.
Cc1cc2c(s1)c1cnn(Cc3ccc(S(C)(=O)=O)cc3)c(=O)c1n2C,.,.,.,.,9%,.
O=C(CSc1nc(-c2ccccc2)nc2c1Cc1ccccc1O2)Nc1ccc(C(=O)O)cc1,7%,-12%,?,0%,?,?
O=c1c(O)c(-c2cc(O)c(O)c(O)c2)oc2cc(O)ccc12,.,388%,.,.,.,.
Cc1ccccc1-c1n[nH]c(=S)n1/N=C/C=C/c1ccco1,?,7%,16µM*,-1%,.,-16%
COc1ccc2nc(C)cc(N/N=C/c3ccccc3)c2c1,?,.,35µM*,10%,1%,-1%
Nc1ccc(C23CC4CC(CC(CO)(C4)C2)C3)cc1,6%,?,-1%,0%,2%,1%
O=[N+]([O-])c1ccc(Cl)c(S(=O)(=O)/N=C(/Sc2ccc(Br)cc2)c2ccccc2)c1,.,.,-11%,.,-4%,.
O=C(CSc1nc(-c2ccc(F)cc2)nc2c1Cc1ccccc1O2)Nc1ccc(C(=O)O)cc1,4%,-5%,?,0%,?,16µM*
O=C(O)CCc1cc(F)c(S(=O)(=O)N2CCN(S(=O)(=O)c3ccc4c(c3)OCCO4)CC2)cc1F,.,.,.,.,-10%,.
NNC(=O)c1cc(O)c(O)c(O)c1,?,-10%,22µM*,0%,?,-24%
O=c1[nH]c2ccccc2n1CCC1CCCCC1,?,28µM*,0%,-1%,18%,0%
COc1cc(OC)c(/C=C/c2nccc3ccccc23)c(OC)c1,.,.,4µM*,.,.,.
Nc1ccc(C23CC4CC(CC(O)(C4)C2)C3)cc1,0%,14µM*,-2%,0%,0%,-1%
Cc1cc([N+](=O)[O-])cnc1NC(C)c1ccccc1 (stereo not given),?,8.9µM*,-17%,0%,0%,-4%
COc1ccc(C(=O)c2cn(CC(=O)Nc3ccc4c(c3)OCCO4)c3ccc(OC)cc3c2=O)cc1,.,-15%,40µM*,.,225%,4%
O=C(Oc1c(CN2CCOCC2)cc(Cl)c2cccnc12)c1ccccc1F,3.5µM*,-21%,-5%,5.6µM*,-9%,-6%
Cc1ccc(NS(=O)(=O)c2cc3c(cc2N2CCCCC2)NC(=O)CC3)cc1C,.,.,.,.,14%,.
O=[N+]([O-])c1cc(Cl)c(O)c2ncccc12,?,-10%,?,?,15%,-3%
SMILES,BCR signal inh,Apoferritin bind,FEN1 inh,B2AR arrestin,Pin1 inh,PGK inhibitor
Brc1ccc(C2Nc3cccc4cccc(c34)N2)o1,-6%,-6%,28µM*,-1%,?,-10%
CCCCCN(CCCCC)C(=O)[C@H](CCC(=O)O)NC(=O)[C@H](Cc1ccc(OP(=O)(O)O)cc1)NC(C)=O,.,6%,.,.,.,.
C=Cc1cc2c(s1)c1cnn(Cc3ccccc3F)c(=O)c1n2C,.,.,.,.,-3%,.
C=CCN(CC=C)S(=O)(=O)c1ccc(NC(=S)NC(=O)c2ccco2)cc1,1%,18µM*,-3%,0%,?,-13%
COC(=O)c1ccc(/C=N/OCC(=O)NC2CCCCCCC2)cc1,-17%,7.9µM*,-7%,0%,-17%,5%
Cc1cc2c(s1)c1cnn(Cc3c(F)ccc(C)c3Cl)c(=O)c1n2C,.,.,.,.,1%,.

# Assay outcomes (PubChem)
